107 molecules from PubChem BioAssay AID686978 (National Center for Advancing Translational Sciences (NCATS), 2013) can be followed below.

The whole screen tested about 420,000 compounds, of which about 64,000 (15%) were called active. Not shown: some 27% with an inconclusive outcome. Calls come from the whole dose curve; as a rule, active = well fitted inhibition curve with a large enough effect; inconclusive = small, poorly fitted or top-dose-only effect; inactive = flat fitted curve, though single readings scatter. Not all results are given here. A call without a number means that no potency is given here.
Potency is the fitted concentration of half-maximal effect.

The test is described as follows: qHTS for Inhibitors of human tyrosyl-DNA phosphodiesterase 1 (TDP1): qHTS in cells in absence of CPT. Note: nearly all actives have a fitted effect of over 55% in size. The following applies: DT40 Tdp1-/- hTDP1 cells, no CPT, ATP luminescence, 48 h; activity change, negative = growth inhibition: at 46.2 µM (top of the series). The method, boiled down:
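Chicken DT40 Tdp1-/- cells stably complemented with human TDP1 were seeded at 400 cells/well with DMSO in place of 20 nM camptothecin. After compound pinning, cells grew at least 48 hr at 37 °C; viability read by CellTiter-Glo luminescence.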
Consider `COc1ccc(F)cc1S(=O)(=O)NCC(c1ccc2c(c1)OCO2)N1CCN(C)CC1` (configuration not stated), for which the Potency result was “inactive”. Regarding `Cc1ccc2c(C)c(C(=O)N3CCC(N4CCC(C(=O)NC5CC5)CC4)CC3)oc2c1`, the Potency entry is “inactive”. In the case of `COc1ccc(C(C)NC(=S)NC2CCCCC2)cc1OC` (configuration not stated) it was “inactive”. In the case of `COc1cc(C(=O)NCc2nnc(SCC(=O)Nc3nc4ccc(C)cc4s3)o2)cc(OC)c1OC` it was 4.61 µM (active); in that of `OCC[C@H]1C[C@@H](O)[C@H](O)[C@]2(OCCCc3ccccc32)O1`, “inactive”. Then `COc1ccc(NC(=O)c2sc3nc(C)nc(N4CCN(c5ccccn5)CC4)c3c2C)c(OC)c1`, with 11.6 µM (active); and `O=C(c1csnn1)N1CCC2(CC1)CN(c1ncccn1)C2`, with “inactive”.

Consider `O=C(CN1CCSCC1)N/N=C/c1ccc(F)cc1F`, for which the Potency result is “inactive”. Turning to `CCCC1NC(=S)NC(C)=C1C(C)=O` (configuration not stated), the Potency entry was “inactive”.

Take `O=C(c1cccs1)C1C(c2ccc(Br)cc2)NC(=S)NC1(O)C(F)(F)F` (configuration not stated): the Potency entry was “inactive”. Turning to `Cc1cc(C)nc(-n2nc(C)cc2NC(=O)c2ccc(F)cc2F)n1`, the Potency was 6.51 µM (active).

With `CCS(=O)(=O)c1ccc2c(c1)N(S(=O)(=O)c1ccccc1)CC(C(=O)O)O2` (configuration not stated), the Potency result is “inactive”.

With `O=C(NN1C(=O)C2CCCCC2C1=O)c1ccco1` (configuration not stated), the Potency result was “inactive”. Then `NC1=NC(c2cc(F)cc(F)c2)n2c(nc3ccccc32)N1` (configuration not stated), with “inactive”; and `Cn1cccc1C(=O)N1CCC2(CC1)CN(c1cccc(-c3ccccc3)c1)C2`, with 16.4 µM (active).

With `COc1cccc(C(=O)NCCS(=O)(=O)NCC2CCCO2)c1` (configuration not stated), the Potency result was “inactive”.

As for `O=C(c1ccc(NS(=O)(=O)c2ccc3[nH]c(=O)[nH]c3c2)cc1)N1CCCCC1`, the Potency entry is “inactive”. Turning to `Cc1ccc2nc(NC(=O)C3CCN(S(=O)(=O)c4ccc5c(c4)oc(=O)n5C)CC3)sc2c1`, the Potency was 14.6 µM (active). In the case of `COC(C(=O)Nc1ccc(S(=O)(=O)Nc2ccc(C)c(C)c2)cc1)c1ccccc1` (configuration not stated) it was 14.6 µM (active). On to `Cc1ccc(S(=O)(=O)c2cc3c(=O)n4cccc(C)c4nc3n(CCc3ccccc3)c2=N)cc1C`, for which the Potency entry was “inactive”.

In the case of `CCCCNC(=O)c1cc(-c2ccc(Cl)c(Cl)c2)on1`, the Potency result is “inactive”. In the case of `O=C(CSc1nnc(-c2ccco2)n1-c1ccccc1)NCCc1ccccc1` it was “inactive”; in that of `CCCc1cc(=O)oc2c(C)c(OCC(=O)NCc3ccccn3)ccc12`, “inactive”. Consider `COc1ccc(OCc2cccc(C(=O)N3CCCC3)c2)cc1`, for which the Potency result was “inactive”. In the case of `O=C(CSc1ccc(C(F)(F)F)cc1[N+](=O)[O-])NCCOc1ccccc1` it was “inactive”; in that of `CCC(C(=O)OC)n1cnc2c(oc3ccccc32)c1=O` (configuration not stated), “inactive”; in that of `O=C(NCc1ccc2c(c1)OCO2)C(=O)NCC1OCCN1S(=O)(=O)c1ccc(F)cc1` (configuration not stated), “inactive”. Then `COc1ccccc1Cn1c(C)nnc1-c1cnn(C)c1N`, with “inactive”; and `CN1C=CC=C/C1=C1\SC(=S)N(Cc2ccccc2)C1=O`, with “inactive”. Then `CCOC(=O)C1CCN(C(=O)Nc2ccc(C)c(Cl)c2)CC1`, with “inactive”. For `COc1ccc(/C=C/C(=O)OCC(=O)NCc2cccs2)cc1OC`, the Potency result is “inactive”. Then `CCC(C)NCCOCCOc1ccc(Br)cc1C` (configuration not stated), with 20.6 µM (active).

As to `CC(=O)N1CCN(S(=O)(=O)c2cccc(C(=O)NC3CCC(C)CC3)c2)CC1` (configuration not stated), the Potency entry is “inactive”. In the case of `C=CCNC(=O)c1ccccc1SCc1c(C)noc1C` it was “inactive”. For `Cc1cc(C)cc(C(=O)NCC(=O)OCC(=O)N2CCCCC2)c1`, the Potency result is “inactive”. In the case of `Cc1cccc(CNC(=O)c2cnn(-c3nccc(-c4ccccc4F)n3)c2C2CC2)n1`, the Potency result was “inactive”. Then `Cc1c(S(=O)(=O)NCc2ccccc2)c(=O)n(C)c(=O)n1C`, with “inactive”. In the case of `CC(NC(=O)Nc1cccc([N+](=O)[O-])c1)c1ccc2c(c1)OCO2` (configuration not stated) it was “inactive”; in that of `COC(=O)[C@@H]1C[C@@]2(O)[C@H](O)[C@H](O)[C@H](O)C[C@H]2N1Cc1ccc(C(C)(C)C)cc1`, “inactive”. Then `Cc1nc(CC(=O)NNS(=O)(=O)c2ccc(F)c(Cl)c2)cs1`, with “inactive”.

`Cc1nc2ccc(S(=O)(=O)N(C)CC(=O)NC(C)c3ccccc3)cc2s1` (configuration not stated): the Potency entry was “inactive”. In the case of `CC(C)CC(CC(C)C)=NNC(=O)c1ccc(CSc2nncn2C)cc1` it was “inactive”; in that of `Cc1cccc(OCCNC(=S)NC(=O)c2cccnc2)c1`, “inactive”; in that of `CC1(C)CCSC(/C=C/c2ccccc2)=N1`, 4.61 µM (active).

With `COc1ccc(O)c(/C=N/N=C/c2cccc([N+](=O)[O-])c2)c1`, the Potency result was “inactive”. In the case of `CC(=O)NC1C(Oc2ccc(C)cc2)OC2COC(c3ccco3)OC2C1O` (configuration not stated) it was “inactive”; in that of `CN(CC(=O)Nc1ccc(Cl)cc1)C(=O)CNC(=O)c1ccc2ccccc2c1`, “inactive”; in that of `CCOc1ccc(Oc2nc(C)cc(OC)n2)nn1`, “inactive”. Regarding `Cc1ccc(Cl)cc1NC(=O)CSc1nccn1C`, the Potency result was “inactive”.

As to `O=C(CSc1nc2cc3c(cc2c(=O)n1CCC1=CCCCC1)OCO3)NCc1ccco1`, the Potency result was “inactive”. Then `COc1ccc(OC)c(NC(=O)C2CCN(S(=O)(=O)c3ccc(C)cc3)CC2)c1`, with “inactive”; and `CCCCC(=O)Nc1ccc2c(c1)C(=O)NC2=O`, with “inactive”; and `O=C(CN1CCc2ccccc21)NC(c1ccccc1)c1ccccc1`, with “inactive”.

On to `COc1ccc(CC(NC(C)=O)C(=O)N2CCN(C(=O)Nc3cccc(Cl)c3)CC2)cc1OC` (configuration not stated), for which the Potency entry is “inactive”. Then `OC(COc1ccc(CN2CCSCC2)cc1)CN1CCCCC1` (configuration not stated), with “inactive”. Then `Cc1cc(-n2nc(C)cc2C)n2nc(C)c(-c3ccccc3)c2n1`, with “inactive”; and `COCCNC(=O)c1onc(CSc2cccc(C)c2)c1C(=O)O`, with “inactive”; and `O=C(/C=N/O)Nc1ccccc1`, with “inactive”. Then `CCOC(=O)[C@]12CCCC=C1N(Cc1ccc(Cl)cc1Cl)C(=O)[C@H](CC(=O)N1CCCCC1)C2`, with 23.1 µM (active); and `NCCCCCC(=O)N/N=C/c1ccc2nccnc2c1`, with “inactive”; and `COc1cc(OC)c(NC(=O)Cc2ccc(-n3c(C)nc4cccnc43)cc2)cc1Cl`, with 14.6 µM (active).

Consider `CCOC(=O)c1c(NC(C)=O)c2c3c(sc2n1Cc1c(C)cc(C)cc1C)CCCC3`, for which the Potency is 13 µM (active). Then `Cc1cccc(C)c1N1CCN(S(=O)(=O)N2CCOCC2)CC1`, with “inactive”; and `COc1ccc(-n2nc3c(c2NC(=O)c2ccc(N4C(=O)CCC4=O)cc2)CSC3)cc1`, with “inactive”.

For `Cc1c(-c2ccccc2)n[nH]c1C(=O)N=Nc1c(O)[nH]c2ccccc12`, the Potency was 23.1 µM (active). In the case of `O=C(CCN1Cc2ccccc2OC(c2ccccc2)C1)N[C@@H]1CS(=O)(=O)C[C@H]1O` (some centres not stated) it was “inactive”. In the case of `O=C(CSc1cn(CC(=O)N2CCOCC2)c2ccccc12)Nc1ccccc1` it was “inactive”.

For `CC1(C)CC(=O)C=C(NCCN2CCNCC2)C1`, the Potency result is “inactive”. Then `CCS(=O)(=O)c1ccc(-c2cccc(NC(=O)c3ccc(Br)o3)c2)nn1`, with “inactive”; and `CN1CCC(N(C)C(=O)c2ccc(Cl)c(S(=O)(=O)Nc3ccc(Cl)cc3)c2)CC1`, with “inactive”; and `O=C(CCS(=O)(=O)c1ccccc1Cl)Nc1ccc(S(=O)(=O)Nc2ncccn2)cc1`, with “inactive”. Consider `CC[C@]12c3[nH]c4ccc(Cl)cc4c3CCN1C(=O)[C@@H](CC(=O)NCCCOC)C[C@@H]2C(=O)N1CCN(C(=O)C2CC2)CC1`, for which the Potency result was “inactive”. Then `COc1ccc(C(=O)c2oc3ccccc3c2NC(=O)COc2cccc(C)c2)cc1`, with “inactive”; and `Cc1c(Cl)cccc1NC(=O)NCc1ccc(C)n1C`, with “inactive”. Then `O=C(CSc1nnc(Cc2ccccc2)n1-c1ccccc1)N1CCOCC1`, with “inactive”; and `CN(c1ccccc1)S(=O)(=O)c1ccc(C(=O)NCc2cccnc2)cc1`, with “inactive”; and `O=C1CCC/C=C\C[C@@H](CC(=O)N(CCO)Cc2ccccc2)C(=O)NCCO1`, with “inactive”. For `CCOC(=O)C1=C(C)NC(C)=C(C(=O)OCC)C1C1=COCCO1`, the Potency entry was “inactive”. In the case of `COc1ccc(S(=O)(=O)NC2(C(F)(F)F)N=C3SCCN3C2=O)cc1` (configuration not stated) it was “inactive”; in that of `CCOC(=O)Cc1ccc(NC(=O)Nc2c[nH]c(=O)[nH]c2=O)cc1`, “inactive”. Then `Cc1cn(C)c(CC(=O)NCc2ccccc2)c1C(=O)O`, with “inactive”; and `COc1ccc(NC(=O)Cn2ncn3c(cc4ccccc43)c2=O)c(OC)c1OC`, with “inactive”. In the case of `O=C(CSC(=S)N1CCCCC1)c1c(F)cccc1F` it was 8.2 µM (active); in that of `CCOC(=O)CN1CC23C=CC(O2)C(C(=O)Nc2ccc(F)cc2)C3C1=O` (configuration not stated), “inactive”; in that of `COc1cc(C)nc(N2CCCC(C(=O)NCC(C)C)C2)n1` (configuration not stated), “inactive”.

As to `CC(C)(C)c1ccc(/C=C/C(=O)NCCCn2ccnc2)cc1`, the Potency is 16.4 µM (active). In the case of `C#CCN1CC(C)/C(=N/O)CC1C` (configuration not stated) it was “inactive”; in that of `O=C(COC(=O)c1ccccc1SCC(=O)NC1CCCCC1)NC1CCCCC1`, “inactive”. In the case of `CCCNC(=O)C(CC)n1nc(CC)n2c(cc3oc(C)cc32)c1=O` (configuration not stated) it was 20.6 µM (active); in that of `CCSc1nnc2c(n1)OC(c1ccc(OCC(=O)O)cc1)Nc1ccccc1-2` (configuration not stated), “inactive”. In the case of `CC1CC(=O)Nc2ccccc2N1S(=O)(=O)c1cccs1` (configuration not stated) it was “inactive”; in that of `COc1ccc(Cc2nnc(SC)[nH]c2=O)cc1`, “inactive”; in that of `CCN1C(=O)C(CC(=O)Nc2cc(C)ccc2C)SC1=Nc1ccc(S(N)(=O)=O)cc1` (configuration not stated), “inactive”.

Consider `CC(=O)c1c(C)[nH]c(C(=O)OCC(=O)Nc2c(C)cccc2C)c1C`, for which the Potency was 13 µM (active). Then `Cc1cccc(NS(=O)(=O)c2ccc(C)c(C(=O)NCc3cccnc3)c2)c1`, with “inactive”. Then `Nc1ccc(SCCN2C(=O)c3ccccc3C2=O)cc1`, with “inactive”; and `COc1ccc(S(=O)(=O)Nc2ccc3oc(C)c(C(C)=O)c3c2)cc1`, with 5.17 µM (active); and `Cc1occc1-c1nnc(SCC(=O)NC2(C#N)CCCC2)n1C`, with “inactive”. Then `CC1CN(c2cc(=O)n(-c3cccc(Br)c3)c(=O)[nH]2)CC(C)O1` (configuration not stated), with “inactive”; and `CCCCN(CCCC)CCCNC(=O)CN1C(=O)COc2ccc(S(=O)(=O)N3CCC(C)CC3)cc21`, with 9.2 µM (active); and `COCCn1nnnc1C(c1cc2ccc(OC)cc2[nH]c1=O)N1CCc2ccccc2C1` (configuration not stated), with “inactive”.

On to `CS(=O)(=O)c1ccc(Cl)c(NC(=O)COC(=O)c2ncc(Cl)c(Cl)c2Cl)c1`, for which the Potency result was “inactive”. In the case of `CC(NC(=S)Nc1ccccc1)C1COc2ccccc2O1` (configuration not stated) it was “inactive”; in that of `C=CCOc1ccc(/C=C2\SC(=S)N(CCC(=O)O)C2=O)cc1`, “inactive”. In the case of `CCOc1ccc(CCN2C(=S)N([C@@H](CC(C)C)CN3CCC[C@@H]3CN3C(=S)NC[C@@H]3Cc3ccc(O)cc3)C[C@@H]2CC(C)C)cc1` it was 23.1 µM (active). Consider `COc1ccc(-c2[nH]nc3c2C(c2ccncc2)C(C#N)=C(N)O3)cc1` (configuration not stated), for which the Potency result was “inactive”. Then `CCOC(=O)c1cn(CC)c2cc(F)c(F)cc2c1=O`, with “inactive”.
